Experiment [1] in a line: qHTS assay to identify small molecule antagonists of the glucocorticoid receptor (GR) signaling pathway - cell viability counter screen (AID 720693). Further: nearly all actives have a fitted effect of over 55% in size. A general note: In qHTS, concentration-response curves come from the screen itself.
A short description of experiment [2]: qHTS assay for identifying genotoxic compounds that show differential cytotoxicity against isogenic chicken DT40 cell lines with known DNA damage response pathways - wild type cell line (AID 743012). Further: nearly all actives have a fitted effect of over 60% in size. Further: potency means the concentration at half of the fitted maximal effect. In short, it runs like this: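 Wild type DT40, 300 cells/well, ~0.5 h settle at 37 C/5% CO2; compounds in DMSO added by pintool; 40 h at 37 C/5% CO2; CellTiter-Glo, 30 min RT; luminescence.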

The nature of experiment [3]: qHTS assay for identifying genotoxic compounds that show differential cytotoxicity against isogenic chicken DT40 cell lines with known DNA damage response pathways - Rev3 mutant cell line (AID 743014). Further: nearly all actives have a fitted effect of over 55% in size. Further: potency means the concentration at half of the fitted maximal effect.
A short description of experiment [4]: qHTS assay for identifying genotoxic compounds that show differential cytotoxicity against isogenic chicken DT40 cell lines with known DNA damage response pathways - Rad54/Ku70 mutant cell line (AID 743015). Further: nearly all actives have a fitted effect of over 60% in size. Further: potency means the concentration at half of the fitted maximal effect.
Experiment [5] in a line: qHTS assay to identify small molecule antagonists of the androgen receptor (AR) signaling pathway - cell viability counter screen (AID 743033; further: nearly all actives have a fitted effect of over 45% in size).
Experiment [6] in a line: qHTS assay to identify small molecule antagonists of the androgen receptor (AR) signaling pathway using the MDA cell line - cell viability counter screen (AID 743041; further: nearly all actives have a fitted effect of over 45% in size). In a few lines:
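Cells were plated at 3,000 per well and left 5 h. Compounds in DMSO were then pinned in, followed by R1881. After 16 h at 37C, CellTiter-Fluor fluorescence gave viability.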

Experiment [7] addresses Androgen receptor (Homo sapiens) (UniProt P10275). Nature of the experiment: qHTS assay to identify small molecule antagonists of the androgen receptor (AR) signaling pathway (AID 743035; active means well fitted inhibition curve with a large enough effect in the signal ratio in the repeat runs, not every such curve was filed as active; the % refers to the signal ratio). In short, it runs like this: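 Fluorescence from a beta-lactamase FRET substrate (LiveBLAzer B/G, 2 h, room temperature) measured inhibition of R1881-stimulated signaling in GeneBLAzer AR-UAS-bla HEK293 cells exposed to compound for 16 h at 37C.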

Experiment [8] has the same target. Nature of the experiment: qHTS assay to identify small molecule agonists of the androgen receptor (AR) signaling pathway (AID 743036; active means well fitted activation curve with a large enough effect in the signal ratio in the repeat runs, with a control signal flat, not every such curve was filed as active; the % refers to the signal ratio). In short, it runs like this: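 Following a 4 h settling period, AR-UAS-bla HEK293 cells were dosed with compounds for 16 h at 37C. A 2 h room-temperature incubation with LiveBLAzer B/G FRET substrate preceded the fluorescence measurement.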

For experiment [9] the target is unchanged. Nature of the experiment: qHTS assay to identify small molecule agonists of the androgen receptor (AR) signaling pathway using the MDA cell line (AID 743040; further: nearly all actives have a fitted effect of over 20% in size). In short, it runs like this:
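Cells plated, 5 h at 37C/0% CO2; compound or DMSO pinned; 16 h at 37C; ONE-Glo added; luminescence measured after 30 min at room temperature. Reporter line: MDA-kb2 with MMTV-luciferase responsive to AR and GR.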

Experiment [10] has the same target. Nature of the experiment: qHTS assay to identify small molecule antagonists of the androgen receptor (AR) signaling pathway using the MDA cell line (AID 743042; further: nearly all actives have a fitted effect of over 55% in size). In a few lines:
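Antagonist mode: compounds plus R1881 agonist added to MDA-kb2 AR-luc cells, incubated 16 h at 37C. Luciferase reporter luminescence quantified, with multiplexed CellTiter-Fluor readout for cell viability.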

Where “and” joins values, the source holds several entries; their conditions need not be identical. Equal values may be shown once. Results filed as inconclusive are left out. Some compounds were tested as several samples or in several runs, with calls that do not always agree. Calls of active or inactive are those of the source. Unless noted, the call rests on the fitted dose curve; in most records, active means well fitted curve in the direction sought with a large enough effect in the repeat runs; inconclusive means weak or mixed curves; inactive means no such curve, though single readings can be large; an effect the other way counts as inactive or inconclusive.
On the % scale 0 is the no-effect control and ±100 the full control effect.

Sequence of Androgen receptor (Homo sapiens) (P10275 whole entry, looked up): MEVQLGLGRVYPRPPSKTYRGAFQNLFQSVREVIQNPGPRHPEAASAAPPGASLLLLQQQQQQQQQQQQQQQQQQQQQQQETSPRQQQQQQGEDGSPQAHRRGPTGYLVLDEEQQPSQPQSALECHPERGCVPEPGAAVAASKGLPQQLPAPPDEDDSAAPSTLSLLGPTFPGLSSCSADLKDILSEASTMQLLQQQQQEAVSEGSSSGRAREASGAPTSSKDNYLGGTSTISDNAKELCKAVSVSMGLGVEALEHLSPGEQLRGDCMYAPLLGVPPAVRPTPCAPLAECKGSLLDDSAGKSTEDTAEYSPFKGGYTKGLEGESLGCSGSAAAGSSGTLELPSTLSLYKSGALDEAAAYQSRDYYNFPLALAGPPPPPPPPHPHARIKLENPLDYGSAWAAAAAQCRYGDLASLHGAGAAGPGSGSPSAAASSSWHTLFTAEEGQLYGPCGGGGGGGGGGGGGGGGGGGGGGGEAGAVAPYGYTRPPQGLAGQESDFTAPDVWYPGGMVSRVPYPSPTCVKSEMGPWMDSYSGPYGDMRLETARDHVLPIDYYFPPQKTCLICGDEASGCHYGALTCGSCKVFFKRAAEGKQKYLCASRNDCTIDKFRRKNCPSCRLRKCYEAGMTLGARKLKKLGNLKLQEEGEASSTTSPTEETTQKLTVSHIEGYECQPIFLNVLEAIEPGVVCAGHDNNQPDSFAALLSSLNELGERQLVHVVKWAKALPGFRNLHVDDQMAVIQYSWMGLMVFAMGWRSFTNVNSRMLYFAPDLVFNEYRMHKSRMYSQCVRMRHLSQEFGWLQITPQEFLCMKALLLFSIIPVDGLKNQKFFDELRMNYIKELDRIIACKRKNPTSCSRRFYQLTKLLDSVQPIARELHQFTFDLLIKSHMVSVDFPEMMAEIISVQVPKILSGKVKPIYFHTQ

Take `NCCNCCN`: the result in [1] and in experiment [5] was inactive. Further, the Potency result in [2], in experiment [4] and in experiment [6] was “inactive” each time. The Potency entry in [3] is “inactive and 68.6 µM (active)”.

On to `CC(=O)Oc1ccc(C)cc1`, for which the outcome in [1], in experiment [5], in experiment [7] and in experiment [10] was inactive. Moreover, the Potency entry in experiment [2], in experiment [3], in experiment [4], in experiment [8], in experiment [9] and in experiment [6] was “inactive” each time.

Consider `CN1C(=O)CC[C@H]1c1cccnc1`, for which the compound was classed as inactive in experiment [1] and in experiment [5]. Further, the Potency result in experiment [2], in experiment [3], in experiment [4] and in [6] was “inactive” throughout.

Turning to `O=C(O)c1cc2ccccc2cc1O`, the compound was classed as inactive in [1], in [5] and in experiment [10]. The Potency entry in [2], in experiment [3], in [4], in [9] and in [6] was “inactive” throughout.

Take `CC(CCO)CC(C)(C)C` (stereo not given): the compound was called inactive in [1], in [5], in [7] and in experiment [10]. In addition, the Potency entry in experiment [2], in experiment [3], in experiment [4], in [8], in experiment [9] and in experiment [6] was “inactive” each time.

In the case of `CN(C)c1ccc(O)c2c1C[C@H]1C[C@H]3[C@H](N(C)C)C(=O)C(C(N)=O)=C(O)[C@@]3(O)C(=O)C1=C2O`, the outcome in [1] and in experiment [5] was inactive. The Potency in [2] was 21.1 µM (active) [middle of 4 runs]; in experiment [3], 26.6 µM (active) and 18.8 µM (active) and 13.7 µM (active); in experiment [4], 23.7 µM (active) [middle of 4 runs]. Besides, the Potency entry in experiment [6] is “inactive”.

For the compound `CC(=O)c1ccc(O)cc1`, the result in experiment [1] and in [5] was inactive. For the same compound, the Potency entry in experiment [2], in [3], in experiment [4] and in experiment [6] was “inactive” throughout.

On to `OCc1cccc(Oc2ccccc2)c1`, for which the call in experiment [1], in experiment [5] and in [10] was inactive. The Potency result in [2], in experiment [3], in experiment [4], in [8], in [9] and in [6] was “inactive” each time.

Regarding `Clc1ccccn1`, the compound was classed as inactive in experiment [1] and in [5]. In addition, the Potency entry in experiment [2], in [3], in [4] and in [6] was “inactive” throughout.

For the compound `COc1ccccc1OCC(O)CO` (stereo not given), the call in experiment [1], in [5], in experiment [7] and in experiment [10] was inactive. The Potency entry in experiment [2], in [3], in experiment [4], in [8], in [9] and in experiment [6] was “inactive” in each case.

Consider `COc1ccc(CCC(C)=O)cc1`, for which the result in experiment [1] and in experiment [5] was inactive. For the same compound, the Potency result in [2], in [3] and in [4] was “inactive” throughout.

Regarding `CC(=O)OCc1ccccc1`, the outcome in experiment [1], in [5], in experiment [7] and in experiment [10] was inactive. In addition, the Potency entry in experiment [2], in [3], in [4], in experiment [8], in experiment [9] and in experiment [6] was “inactive” in each case.

On to `O=C(O)c1ccc(C(=O)O)c(C(=O)O)c1`, for which the call in [1], in experiment [5], in [7] and in experiment [10] was inactive. Further, the Potency result in experiment [2], in experiment [3], in experiment [4], in [8], in experiment [9] and in experiment [6] was “inactive” in each case.

`Brc1ccc(Br)c(Br)c1`: the result in experiment [1] and in experiment [5] was inactive. For the same compound, the Potency result in experiment [2], in [3], in experiment [4] and in experiment [6] was “inactive” in each case.

With `C[Si]1(C)O[Si](C)(C)O[Si](C)(C)O[Si](C)(C)O1`, the compound was classed as inactive in experiment [1] and in experiment [5]. Further, the Potency result in experiment [2], in [3], in experiment [4] and in experiment [6] was “inactive” throughout.

With `CC(O)CC(C)(C)O` (stereo not given), the call in [1] and in [5] was inactive. Further, the Potency entry in experiment [2], in [3], in experiment [4] and in experiment [6] was “inactive” throughout.

Regarding `CCO[Si](CCCN)(OCC)OCC`, the outcome in experiment [1] and in experiment [5] was inactive. For the same compound, the Potency entry in experiment [2], in [3], in experiment [4] and in experiment [6] was “inactive” each time.

Regarding `CCOCCOCCOCCO`, the result in experiment [1] and in experiment [5] was inactive. The Potency entry in [2], in experiment [3], in experiment [4] and in [6] was “inactive” throughout.

As to `Cc1ccc(C(C)C)c(O)c1`, the compound was classed as inactive in experiment [1] and in [5]. Further, the Potency entry was “inactive and 48.6 µM (active)” in [2]; “inactive and 17.2 µM (active)” in [3]; “inactive and 61.1 µM (active)” in experiment [4]. In addition, the Potency result in experiment [6] is “inactive”.

With `CCOCC(=O)O`, the compound was classed as inactive in experiment [1] and in [5]. Moreover, the Potency entry in experiment [2], in experiment [3], in experiment [4] and in [6] was “inactive” throughout.

`CCCCCCCCCCCC(=O)OC`: the call in experiment [1] and in experiment [5] was inactive. Also, the Potency result in experiment [2], in experiment [3], in experiment [4] and in experiment [6] was “inactive” each time.

Turning to `CN(C)c1ccc(Cc2ccc(N(C)C)cc2)cc1`, the result in [1] and in experiment [5] was inactive. Moreover, the Potency in experiment [2] was 27.3 µM (active); in experiment [3], 48.8 µM (active) and 27.3 µM (active); in experiment [4], 61.4 µM (active) and 24.3 µM (active). Moreover, in [6], the Potency entry was “inactive”.

With `CC(C)(C#N)c1cc(Cn2cncn2)cc(C(C)(C)C#N)c1`, the result in experiment [1] and in experiment [5] was inactive. Besides, the Potency result in experiment [2], in experiment [3], in [4] and in [6] was “inactive” throughout.

With `CCOC(=O)c1ccc(N)cc1`, the result in experiment [1] and in experiment [5] was inactive. Moreover, the Potency entry in experiment [2], in [3] and in [6] was “inactive” throughout. The Potency in experiment [4] was 7.17 µM (active) and inactive.

Take `CCCCCCCCCCCCCCCCO`: the compound was called inactive in [1] and in experiment [5]. Moreover, the Potency result in experiment [2], in experiment [4] and in experiment [6] was “inactive” each time. Also, the Potency result in [3] was “inactive and 68.6 µM (active)”.

With `CC(CCl)OP(=O)(OC(C)CCl)OC(C)CCl` (stereo not given), the compound was called inactive in [1] and in [5]. The Potency entry in [2], in [3], in experiment [4] and in experiment [6] was “inactive” each time.

The record behind these values is PubChem BioAssay (Tox21).
